Data as given in PubChem BioAssay AID1159580 (chemical genetic matrix, 2015).
“And” between values parts separate entries of the source, which are not always exact repeats. Equal entries are not always repeated. Among all 5,500 compounds or so, about 2,000 (36%) were called active. Not shown: some 18% with an inconclusive outcome. Cut-off read from the data, not from the text of the source: active = normalized growth mostly below about 0.91 (no sharp cut-off); inconclusive = no clear call, values can overlap the other calls; inactive = mostly above about 0.92. The list shows a part of the results.

Experiment: chemical genetic growth profiling, strain panel (AID 1159580);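 note: tested at 20 µM; growth read once vehicle control cultures reached saturation at 30 °C; 1 = growth at the plate median or of vehicle wells; lower values mean less growth of the strain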
Details: S. cerevisiae deletion strains, growth OD

Measured: normalized growth

O=c1oc2ccccc2c(O)c1Cc1c(O)c2ccccc2oc1=O
inactive: locus YAL013W, strain DEP1, active compounds read low 1.01 | locus YAL021C, strain ccr4, active compounds read low 0.977 | locus YAL026C, strain drs2, active compounds read low 1.03 | locus YAL030W, strain snc1, active compounds read low 1.02 | locus YBL061C, strain skt5, active compounds read low 1.02 | locus YBR009C, strain hhf1, active compounds read low 1.01 | locus YBR021W, strain FUR4, active compounds read low 1.01 | locus YBR023C, strain chs3, active compounds read low 1.01 | locus YBR171W, strain sec66, active compounds read low 1.01 | locus YBR229C, strain ROT2, active compounds read low 0.998 | locus YBR231C, strain swc5, active compounds read low 1.02 | locus YBR279W, strain paf1, active compounds read low 1 | locus YCL011C, strain gbp2, active compounds read low 1.02 | locus YCL016C, strain dcc1, active compounds read low 1 | locus YCL029C, strain bik1, active compounds read low 0.968 | locus YCL069W, strain vba3, active compounds read low 1.02 | locus YCR088W, strain abp1, active compounds read low 1.02 | locus YDL005C, strain med2, active compounds read low 1.04 | locus YDL035C, strain GPR1, active compounds read low 1.04 | locus YDL040C, strain nat1, active compounds read low 1.03 | locus YDL074C, strain BRE1, active compounds read low 1.02 | locus YDL101C, strain DUN1, active compounds read low 1.01 | locus YDL185W, strain tfp1, active compounds read low 0.962 | locus YDL192W, strain arf1, active compounds read low 0.962 | locus YDR001C, strain nth1, active compounds read low 1 | locus YDR069C, strain doa4, active compounds read low 0.994 | locus YDR101C, strain arx1, active compounds read low 0.984 | locus YDR137W, strain rgp1, active compounds read low 1.03 | locus YDR159W, strain sac3, active compounds read low 0.936 | locus YDR162C, strain NBP2, active compounds read low 1.01 | locus YDR195W, strain ref2 1.01 | locus YDR297W, strain sur2, active compounds read low 1.01 | locus YDR318W, strain mcm21, active compounds read low 0.979 | locus YDR334W, strain swr1, active compounds read low 1.04 | locus YDR335W, strain msn5, active compounds read low 1.02 | locus YDR388W, active compounds read low 0.959 | locus YDR392W, strain spt3, active compounds read low 0.919 | locus YDR502C, strain sam2, active compounds read low 0.982 | locus YEL003W, strain gim4, active compounds read low 1.02 | locus YEL037C, strain rad23, active compounds read low 1.03 | locus YEL061C, strain CIN8 (second series), active compounds read low 1.03 | locus YEL061C, strain CIN8, active compounds read low 0.993 | locus YER015W, strain faa2, active compounds read low 1.01 | locus YER016W, strain bim1, active compounds read low 1.01 | locus YER110C, active compounds read low 0.96 | locus YER111C, strain swi4, active compounds read low 1.01 | locus YER155C, strain BEM2 (second series), active compounds read low 1.02 | locus YER155C, strain BEM2, active compounds read low 0.984 | locus YER167W, strain BCK2, active compounds read low 1.01 | locus YFR010W, strain ubp6, active compounds read low 1.02 | locus YGL078C, strain dbp3, active compounds read low 0.952 | locus YGL086W, strain mad1, active compounds read low 0.996 | locus YGL167C, strain pmr1, active compounds read low 1.01 | locus YGL173C, strain kem1, active compounds read low 1.01 | locus YGL227W, strain vid30, active compounds read low 1 | locus YGL240W, strain doc1, active compounds read low 0.984 | locus YGL248W, strain PDE1, active compounds read low 1.01 | locus YGL253W, strain hxk2, active compounds read low 1.02 | locus YGR078C, strain PAC10, active compounds read low 1.01 | locus YGR135W, strain pre9, active compounds read low 0.959 | locus YGR229C, strain SMI1, active compounds read low 1.02 | locus YGR252W, strain gcn5, active compounds read low 0.95 | locus YHR013C, strain ard1, active compounds read low 1 | locus YHR027C, strain rpn1, active compounds read low 1.01 | locus YHR030C, strain SLT2, active compounds read low 0.993 and 0.907 | locus YHR079C, strain IRE1 (second series), active compounds read low 0.963 | locus YHR079C, strain IRE1, active compounds read low 0.917 | locus YHR094C, strain hxt1, active compounds read low 0.96 | locus YHR129C, strain ARP1, active compounds read low 0.991 | locus YHR142W, strain chs7, active compounds read low 1.08 | locus YHR200W, strain rpn10, active compounds read low 0.98 | locus YIL066C, strain RNR3, active compounds read low 1 | locus YIL073C, strain SPO22, active compounds read low 0.979 | locus YIL125W, strain kgd1, active compounds read low 0.959 | locus YIR030C, strain dcg1, active compounds read low 0.96 | locus YJL092W, strain hpr5, active compounds read low 1.01 | locus YJL095W, strain BCK1 (second series), active compounds read low 1.01 | locus YJL095W, strain BCK1, active compounds read low 0.989 and 0.898 | locus YJL115W, strain asf1, active compounds read low 1.01 | locus YJL129C, strain trk1, active compounds read low 1 | locus YJL134W, strain LCB3, active compounds read low 0.987 | locus YJL154C, strain vps35, active compounds read low 1.02 | locus YJL164C, strain tpk1, active compounds read low 1.03 | locus YJL166W, strain qcr8, active compounds read low 0.995 | locus YJL168C, strain set2, active compounds read low 0.953 | locus YJL187C, strain SWE1 (second series), active compounds read low 1 | locus YJL187C, strain SWE1, active compounds read low 0.991 | locus YJR043C, strain POL32, active compounds read low 1.02
